Assay outcomes: PubChem, Bradner/Qi Labs at DFCI
CBX7 inh: CBX7 inhibition, primary AlphaScreen; O95931; AlphaScreen His6-CBX7 / biotin-H3K27me3 peptide binding; active compounds read low; normalised signal (fraction of DMSO) (no concentration beside the values); 1.1% of 66,000 active; AID 1224903; in the data active means normalised signal below about 0.5
Target sequence (O95931 whole entry, looked up): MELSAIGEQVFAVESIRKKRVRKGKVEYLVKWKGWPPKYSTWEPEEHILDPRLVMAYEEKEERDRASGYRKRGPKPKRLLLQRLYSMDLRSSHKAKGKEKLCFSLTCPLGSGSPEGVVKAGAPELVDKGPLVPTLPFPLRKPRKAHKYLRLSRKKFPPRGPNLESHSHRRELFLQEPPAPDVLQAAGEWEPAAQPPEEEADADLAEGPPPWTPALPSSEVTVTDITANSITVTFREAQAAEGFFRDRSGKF
Numbers stand for hits; i = inactive. The sample as a whole holds a higher share of hits than the screen did.

SMILES	CBX7 inh
Cc1ccccc1Nc1c(-c2cccc(Cl)c2)nc2cnccn12	i
CCOCCCNc1oc(COc2ccc(F)cc2)nc1C#N	i
CCCCN(CCCNC(=O)C1CC(=O)N(CCc2ccccc2)C1)c1ccccc1 (stereo unspecified)	0.5
O=C(NCCCN1CCCCC1)c1ccc2nc(N3CCOCC3)sc2c1	i
CCC1=Nc2cc(C(=O)NCCCOC(C)C)ccc2Sc2ccc(Br)cc21	i
NS(=O)(=O)c1ccc(CCNC(=O)c2ccc3c(=O)n(CCc4ccccc4)c(=O)[nH]c3c2)cc1	i
COc1ccc(-c2nc(-c3ccccc3)c(-c3ccc(F)cc3)[nH]2)c(OC)c1C	0.485
COc1ccc(-c2[nH]c(-c3cc(OC)c4c(c3)OCO4)nc2-c2ccccc2)cc1	i
COc1ccc(OC)c(CNC(=O)CCc2cn(C)c3ccccc23)c1	i
Cn1cc(CC(=O)Nc2ccc(F)cc2)c2ccccc21	i
COc1ccc(C(=O)Nc2c3c(nn2-c2cccc(Cl)c2)CS(=O)(=O)C3)cc1	i
CCOc1ccc(S(=O)(=O)NCCc2c(C)[nH]c3ccc(F)cc23)cc1	i
Cc1[nH]c2ccc(OC(F)(F)F)cc2c1CCNC(=O)c1cc(F)c(F)cc1Cl	i
CCCCC(=O)Nc1c2c(nc3c1CCC3)CCCC2	i
O=C1c2cccnc2C(Nc2ccc(Cl)cc2)N1Cc1ccc(F)cc1 (stereo unspecified)	0.37
CCOC(=O)c1ccc(NC(=O)COc2ccc(OC)cc2)cc1	i
COc1ccc(OCc2nc(C#N)c(N3CCN(c4ccc(OC)cc4)CC3)o2)cc1	i
Cc1cc(N2CCN(C)CC2)nc2ccc(NC(=O)CCC(=O)NC(C)CCc3ccccc3)cc12 (stereo unspecified)	i
Cc1cc(OCC(O)CN2CCN(c3ccc(F)cc3)CC2)ccc1C(C)C (stereo unspecified)	i
Cc1cccc(C)c1NC(=O)c1cnc2ccccn2c1=O	i
COc1ccccc1CNC(=O)c1ccc2c(c1)ncn2-c1ccc(F)cc1F	i
COc1ccc(CCNC(=O)CN2N=C(c3ccccc3)CCC2=O)cc1OC	i
CCc1ccc2oc(-c3ccc(NC(=O)c4ncn[nH]4)cc3)nc2c1	0
Cc1ccc2[nH]c3c(c2c1)CCCC3NCc1ccc(F)cc1 (stereo unspecified)	0.428
CC(=O)N1CCc2cc(S(=O)(=O)NCCC(=O)Nc3ccc(F)c(F)c3)ccc21	i
SMILES	CBX7 inh
CCC(=O)N1CCc2cc(S(=O)(=O)Nc3cccc(SC)c3)ccc21	i
COc1cccc(-c2nnc(NC(=O)c3ccc(S(=O)(=O)N(C)Cc4ccccc4)cc3)o2)c1	0.1
CCCCN(CCCC)S(=O)(=O)c1ccc(C(=O)Nc2nnc(-c3cccs3)o2)cc1	i
Cc1ccc(N(C)C(=O)CN(C)S(=O)(=O)c2ccc3nc(C)sc3c2)cc1	i
O=C(CCCN1C(=O)c2cccnc2C1=O)N1CCN(c2ccccc2)CC1	0.487
CCOC(=O)c1[nH]cnc1C(=O)Nc1ccccc1	i
COc1cccc(CNc2ccc3c(c2)nc(C)n3C)c1OC	i
CCN(CCCNC(=O)c1cc(-c2cccnc2)nc2ccccc12)c1ccccc1	i
COC(=O)c1c[nH]n2c(NCCc3ccccc3)c(-c3ccc(F)cc3)nc12	i
CCCCN(C)CCNC(=O)Cn1ncc2c1-c1ccccc1OC2	i
Cc1cccc(NCc2nc3ccccc3n2Cc2ccccc2F)c1	i
O=C(NCCCN1CCc2ccccc2C1)c1csc2c1CCCCC2	i
CCOC(=O)N1CCC(Nc2c(N3CCN(c4cccc(Cl)c4)CC3)c(=O)c2=O)CC1	i
CCc1ccc2nc(N3CCC(C(=O)NC4CCC(C)CC4)CC3)sc2c1 (stereo unspecified)	i
COc1ccc(CN2C(=O)c3cccnc3C2Nc2ccc(OC)c(Cl)c2)cc1 (stereo unspecified)	0.157
O=C(CCCN1Cc2ccccc2C1)Nc1c2c(nc3c1CCC3)CCCC2	i
CCc1cccc(C)c1NC(=O)CS(=O)(=O)Cc1nc(-c2ccc(C)cc2)oc1C	i
CCOc1ccc2nc(N3CCCC(C(=O)NCCCN4CCN(CC)CC4)C3)sc2c1 (stereo unspecified)	0.436
CCCN1C(=O)C(O)(CC(=O)c2ccc(C(C)C)cc2)c2cc(Br)ccc21 (stereo unspecified)	0.136
CCCOc1ccc(C2C(=O)N(C3CCCCC3)CC(=O)N2Cc2ccc3c(c2)OCO3)cc1OC (stereo unspecified)	i
CCc1ccc(NC(=O)CSc2nccn2-c2cccc(C)c2)cc1	i
Cn1c2ccccc2c2c(C(=O)NCCN3CCOCC3)cn(C3CCCCC3)c(=O)c21	i
CCOc1ccc(NCC(O)Cn2c(C)c(C)c3ccccc32)cc1 (stereo unspecified)	0.43
Cc1ccc(NCC(O)Cn2c3c(c4cc(C)ccc42)CCCC3)cc1 (stereo unspecified)	i
CCc1nc2ccccc2c(NC(=O)CN2CCN(CCO)CC2)c1C	i
SMILES	CBX7 inh
CC(C)NCC(=O)Nc1c2c(nc3c1CCC3)CCCC2	i
COc1ccc(C(=O)Nc2nc(N3C(=O)c4ccccc4C3=O)n(-c3ccccc3)n2)cc1	0.2
Cc1ccccc1CN1C(=O)C(O)(CC(=O)c2ccc(Cl)cc2)c2ccccc21 (stereo unspecified)	i
COc1ccc(Nc2cc(C(=O)N3CCOCC3)c3ccccc3n2)c(OC)c1	i
CN(C)c1ccc(Nc2nc(-c3ccccc3)cs2)cc1	0.34
Cc1ccc(S(=O)(=O)Nc2ccccc2CNc2ccccn2)cc1	i
CCCC(=O)NC(c1ccccc1OC)c1cc(Cl)c2cccnc2c1O (stereo unspecified)	i
Cc1ccccc1Nc1nc(-c2sc(N)nc2C)cs1	i
O=C(Nc1nc(-c2ccccn2)cs1)c1ccc(S(=O)(=O)N2CCCCC2)cc1	0
CCOC(=O)c1oc2ccccc2c1NC(=O)c1ccc(S(=O)(=O)N(C)Cc2ccccc2)cc1	i
COc1ccc(C(=O)c2cn(Cc3ccc(F)cc3)c3ccccc3c2=O)cc1	i
NC(=O)c1c(NC(=O)CN2CCCCC2)sc2c1CCCC2	i
Cc1cccc(C)c1Nc1c(-c2ccccn2)nc2ccc(Br)cn12	0.437
COc1ccc(C(=O)c2cn(Cc3ccc(C)cc3)c3ccccc3c2=O)cc1	i
Cc1nc2ccccn2c1-c1csc(Nc2ccc(Cl)cc2)n1	i
C1=C(CCNc2nnc(Cc3cccnc3)c3ccccc23)CCCC1	i
C=CCn1c(Cc2c(C)[nH]c3ccccc23)nnc1SCC(=O)Nc1ccc(OCC)cc1	i
O=C(CN1CCCCC1)Nc1c2c(nc3ccccc13)CCCC2	i
COC(=O)c1c[nH]n2c(NC3CCCCC3)c(-c3ccc(Cl)cc3)nc12	i
COc1ccc(N2CCN(c3oc(COc4ccc(F)cc4)nc3C#N)CC2)cc1	i
CC(NC(=O)C1CCCN(c2nc3ccccc3[nH]2)C1)c1ccc2c(c1)OCCO2 (stereo unspecified)	i
Cc1ccc(Cn2cc(CCC(=O)NCc3ccccc3)c3ccccc32)cc1	i
Cc1ccc(Cn2cc(CCC(=O)NCc3cccnc3)c3ccccc32)cc1	0.261
Cc1ccc(C)c(NCC(O)Cn2c(C)c(C)c3ccccc32)c1 (stereo unspecified)	i
COc1ccc(NCC(O)Cn2c3ccccc3c3ccccc32)cc1 (stereo unspecified)	0.45
CCOC(=O)c1ccc(NC(=O)c2c(Cl)ccc(Cl)c2OC)cc1	i
